According to article PMC11062922 (Nature Chemical Biology, 2023):
Like-named read-outs stand apart in the source and are kept apart here.

Columns and labels:
Parameters in all cases: species or system human, MV4-11 + K-562 + COLO205 + SK-N-BE2 + OVCAR-8
ATM = conditions: read-out: apparent Kd, n = 1
MAP3K1 = conditions: read-out: apparent Kd; compound concentrations:100 nM and 1000 nM (sheet 'Samples'); n = 1
NUAK2 = conditions: read-out: apparent Kd; compound concentrations:100 nM and 1000 nM (sheet 'Samples'); n = 1
PIK3CD = conditions: read-out: apparent Kd, n = 1
PLK1 = conditions: read-out: apparent Kd, compound concentrations: 100 nM and 1000 nM (sheet 'Samples'), n = 1
AKT3 = conditions: read-out: apparent Kd, n = 1
DCTPP1 = conditions: read-out: apparent Kd; compound concentrations:100 nM and 1000 nM (sheet 'Samples'); n = 1
NQO1 = conditions: read-out: apparent Kd, n = 1
PRKAG1 = conditions: read-out: apparent Kd; compound concentrations:100 nM and 1000 nM (sheet 'Samples'); n = 1
COX5A = conditions: read-out: apparent Kd; compound concentrations: 100 nM and 1000 nM (sheet 'Samples'), CATDS: 0.36000634537809301; n = 1
MAPKAPK2 = conditions: read-out: apparent Kd; compound concentrations: 100 nM and 1000 nM (sheet 'Samples'), CATDS: 0.330960581513286; n = 1
GSK3A = conditions: read-out: apparent Kd, n = 1
MTHFD1 = conditions: read-out: apparent Kd; compound concentrations: 100 nM and 1000 nM (sheet 'Samples'), CATDS: 0.40947747984703597; n = 1
FECH = conditions: read-out: apparent Kd; compound concentrations: 100 nM and 1000 nM (sheet 'Samples'), CATDS: 0.190744919400651; n = 1
PIK3CA = conditions: read-out: apparent Kd, compound concentrations: 100 nM and 1000 nM (sheet 'Samples'), n = 1
PRKACG = conditions: read-out: apparent Kd; compound concentrations: 100 nM and 1000 nM (sheet 'Samples'), CATDS: 0.152371623335085; n = 1
AKT2 = conditions: read-out: apparent Kd; compound concentrations: 100 nM and 1000 nM (sheet 'Samples'), CATDS: 0.183770633421974; n = 1
CSNK1D = conditions: read-out: apparent Kd; compound concentrations: 100 nM and 1000 nM (sheet 'Samples'), CATDS: 0.20295054988008099; n = 1
DYNC1LI1 = conditions: read-out: apparent Kd; compound concentrations: 100 nM and 1000 nM (sheet 'Samples'), CATDS: 0.215188969129953; n = 1
MAPK14 = conditions: read-out: apparent Kd; compound concentrations: 100 nM and 1000 nM (sheet 'Samples'), CATDS: 0.21262407645477699; n = 1
AP1G1 = conditions: read-out: apparent Kd; compound concentrations:100 nM and 1000 nM (sheet 'Samples'); n = 1
GAK = conditions: read-out: apparent Kd; compound concentrations: 100 nM and 1000 nM (sheet 'Samples'), CATDS: 0.73237388981335505; n = 1
NLK = conditions: read-out: apparent Kd; compound concentrations: 100 nM and 1000 nM (sheet 'Samples'), CATDS: 0.15655838953280801; n = 1
RIPK2 = conditions: read-out: apparent Kd; compound concentrations: 100 nM and 1000 nM (sheet 'Samples'), CATDS: 0.226668000101196; n = 1
CDC42 = conditions: read-out: apparent Kd; compound concentrations: 100 nM and 1000 nM (sheet 'Samples'), CATDS: 0.120707875604042; n = 1
MTOR = conditions: read-out: apparent Kd; compound concentrations: 100 nM and 1000 nM (sheet 'Samples'), CATDS: 0.13183909981737599; n = 1
PKN3 = conditions: read-out: apparent Kd; compound concentrations: 100 nM and 1000 nM (sheet 'Samples'), CATDS: 0.11684999356733999; n = 1
GSK3B = conditions: read-out: apparent Kd; compound concentrations:100 nM and 1000 nM (sheet 'Samples'); n = 1
MAP2K2 = conditions: read-out: apparent Kd; compound concentrations:100 nM and 1000 nM (sheet 'Samples'); n = 1
SKIV2L2 = conditions: read-out: apparent Kd; compound concentrations:100 nM and 1000 nM (sheet 'Samples'); n = 1
FLT4 = conditions: read-out: apparent Kd; compound concentrations: 100 nM and 1000 nM (sheet 'Samples'), CATDS: 0.25804604622039201; n = 1
MYLK3 = conditions: read-out: apparent Kd; compound concentrations: 100 nM and 1000 nM (sheet 'Samples'), CATDS: 0.16564230425287901; n = 1
TTN = conditions: read-out: apparent Kd; compound concentrations: 100 nM and 1000 nM (sheet 'Samples'), CATDS: 0.28618499292255201; n = 1
AXL = conditions: read-out: apparent Kd; compound concentrations:100 nM and 1000 nM (sheet 'Samples'); n = 1
EIF2AK1 = conditions: read-out: apparent Kd, n = 1
AURKB = conditions: read-out: apparent Kd; compound concentrations: 100 nM and 1000 nM (sheet 'Samples'), CATDS: 0.15442610034884699; n = 1
EGFR = conditions: read-out: apparent Kd; compound concentrations: 100 nM and 1000 nM (sheet 'Samples'), CATDS: 9.4589689461148804E-2; n = 1
FLT3 = conditions: read-out: apparent Kd; compound concentrations: 100 nM and 1000 nM (sheet 'Samples'), CATDS: 0.410073684021382; n = 1
LIMK1 = conditions: read-out: apparent Kd; compound concentrations: 100 nM and 1000 nM (sheet 'Samples'), CATDS: 8.0890535197294403E-2; n = 1
LIMK2 = conditions: read-out: apparent Kd; compound concentrations: 100 nM and 1000 nM (sheet 'Samples'), CATDS: 0.109376912936183; n = 1
NNT = conditions: read-out: apparent Kd; compound concentrations: 100 nM and 1000 nM (sheet 'Samples'), CATDS: 8.6496378870903501E-2; n = 1
PDGFRB = conditions: read-out: apparent Kd; compound concentrations: 100 nM and 1000 nM (sheet 'Samples'), CATDS: 9.2318331607570206E-2; n = 1
TESK2 = conditions: read-out: apparent Kd; compound concentrations: 100 nM and 1000 nM (sheet 'Samples'), CATDS: 9.3788253526120594E-2; n = 1
[1] = compound concentrations:100 nM and 1000 nM (sheet 'Samples')

Compound C[C@@H](Oc1cc(-n2cnc3ccc(CN4CCN(C)CC4)cc32)sc1C(N)=O)c1ccccc1C(F)(F)F [GSK461364] has a potency estimated from few doses (ATM; [1]) of 264 nM, a potency estimated from few doses (MAP3K1) of 102 nM and a potency estimated from few doses (NUAK2) of 1280 nM. It also gave a potency estimated from few doses (PIK3CD; [1]) of 214 nM and a potency estimated from few doses (PLK1; CATDS: 0.443689991043278) of 42.1 nM.
Work on CC(C)NC(=O)N1CC[C@H](NC2=Nc3cc(F)ccc3N(CC(F)F)c3ccc(Cl)cc32)C1 [NVS-PAK1-1] yielded a potency estimated from few doses (AKT3; [1]) of 1760 nM, a potency estimated from few doses (DCTPP1) of 2220 nM and a potency estimated from few doses (NQO1; [1]) of 1340 nM. The potency estimated from few doses (PRKAG1) was 1740 nM.
For FC(F)(F)c1cccc(-c2nn3ncccc3c2-c2ccnc(Nc3ccc4c(c3)OCCO4)n2)c1 [GW827102X], the potency estimated from few doses (AKT3; compound concentrations: 100 nM and 1000 nM (sheet 'Samples'), CATDS: 0.31242547502762402) was 2070 nM, the potency estimated from few doses (COX5A) was 1560 nM and the potency estimated from few doses (MAPKAPK2) was 1830 nM.
In the case of Cc1cnc(N)c(/C=C/c2cncc(C(=O)NCCc3ccc(Cl)cc3Cl)c2)c1.Cl [GSK190937A], the potency estimated from few doses (ATM; compound concentrations: 100 nM and 1000 nM (sheet 'Samples'), CATDS: 1) is reported as 186 nM.
Cn1cc(C2=C(c3cn(C)c4cc(C(N)=O)ccc34)C(=O)NC2=O)c2ccccc21 [RO0319317-000] was tested, and the potency estimated from few doses (ATM; compound concentrations: 100 nM and 1000 nM (sheet 'Samples'), CATDS: 0.45876429377403) was 142 nM, the potency estimated from few doses (GSK3A; compound concentrations: 100 nM and 1000 nM (sheet 'Samples'), CATDS: 0.228409862678119) was 860 nM and the potency estimated from few doses (MTHFD1) was 175 nM.
Compound COc1cccc(COc2cc(-n3cnc4ccccc43)sc2C(N)=O)c1 [GW804482X] has a potency estimated from few doses (ATM; compound concentrations: 100 nM and 1000 nM (sheet 'Samples'), CATDS: 0.32091008376932201) of 210 nM, a potency estimated from few doses (FECH) of 558 nM and a potency estimated from few doses (PIK3CA; CATDS: 0.27121911823644002) of 277 nM. The potency estimated from few doses (PLK1; CATDS: 0.15646266136602699) was 938 nM and the potency estimated from few doses (PRKACG) was 1020 nM.
Work on CSc1nccc(-c2c(-c3ccc(F)cc3)ncn2CCCN2CCOCC2)n1.Cl [SB-217146-A] yielded a potency estimated from few doses (AKT2) of 2140 nM, a potency estimated from few doses (CSNK1D) of 1740 nM and a potency estimated from few doses (DYNC1LI1) of 1560 nM. It also gave a potency estimated from few doses (MAPK14) of 1590 nM and a potency estimated from few doses (NQO1; compound concentrations: 100 nM and 1000 nM (sheet 'Samples'), CATDS: 0.18936127019719301) of 2010 nM.
COc1cccc(OC)c1C(=O)Nc1cccc(-c2nn3ccccc3c2-c2ccnc(Nc3cccc(F)c3)n2)c1 [GSK361065A] gave a potency estimated from few doses (AP1G1) of 895 nM.
COc1cc(Nc2ccnc3ccc(Br)cc23)cc(OC)c1OC [CA93.0] showed a potency estimated from few doses (ATM; compound concentrations: 100 nM and 1000 nM (sheet 'Samples'), CATDS: 0.26072592490086599) of 205 nM, a potency estimated from few doses (GAK) of 22.7 nM and a potency estimated from few doses (NLK) of 1500 nM. The potency estimated from few doses (RIPK2) was 311 nM.
Fc1ccc(-c2c(-c3ccncc3)nc3n2CCS3)cc1 [SKF-86055] gave a potency estimated from few doses (ATM; compound concentrations: 100 nM and 1000 nM (sheet 'Samples'), CATDS: 0.230066198267698) of 174 nM, a potency estimated from few doses (CDC42) of 940 nM and a potency estimated from few doses (MTOR) of 688 nM. For the same compound, the potency estimated from few doses (PIK3CA; CATDS: 0.214179011469951) was 201 nM, the potency estimated from few doses (PIK3CD; compound concentrations: 100 nM and 1000 nM (sheet 'Samples'), CATDS: 0.39108548114929897) was 71.3 nM and the potency estimated from few doses (PKN3) was 1070 nM.
O=C1NC(=O)C(c2ccc(Cl)cc2)=C1Nc1ccc(Cl)c(C(=O)O)c1 [SB-360741] gave a potency estimated from few doses (AKT3; [1]) of 1530 nM, a potency estimated from few doses (GSK3A; [1]) of 601 nM and a potency estimated from few doses (GSK3B) of 1310 nM. For the same compound, the potency estimated from few doses (MAP2K2) was 140 nM and the potency estimated from few doses (SKIV2L2) was 1360 nM.
Compound CCN(CC)S(=O)(=O)c1ccc(OC)c(Nc2ncc(-c3ccccc3)o2)c1 [GW572401X] has a potency estimated from few doses (ATM; compound concentrations: 100 nM and 1000 nM (sheet 'Samples'), CATDS: 0.38559803360956002) of 233 nM, a potency estimated from few doses (FLT4) of 495 nM and a potency estimated from few doses (MYLK3) of 1940 nM. For the same compound, the potency estimated from few doses (TTN) was 399 nM.
Compound Cc1cccc(CC(=O)N2CCc3c2ccc(-c2cn(C)c4ncnc(N)c24)c3F)n1 [GSK2656157] has a potency estimated from few doses (AXL) of 503 nM and a potency estimated from few doses (EIF2AK1; [1]) of 751 nM.
Nc1ncnc2scc(-c3ccc(NC(=O)Cc4cc(F)ccc4F)cc3)c12.O=C(O)C(F)(F)F [SB-731254-M] showed a potency estimated from few doses (AURKB) of 399 nM, a potency estimated from few doses (EGFR) of 1180 nM and a potency estimated from few doses (EIF2AK1; compound concentrations: 100 nM and 1000 nM (sheet 'Samples'), CATDS: 0.14381895647439999) of 457 nM. The potency estimated from few doses (FLT3) was 85.2 nM, the potency estimated from few doses (LIMK1) was 1910 nM and the potency estimated from few doses (LIMK2) was 817 nM. It also gave a potency estimated from few doses (NNT) of 1530 nM, a potency estimated from few doses (PDGFRB) of 1260 nM and a potency estimated from few doses (TESK2) of 1210 nM.
